# AmpC inh detg: blocks E. coli AmpC beta-lactamase in detergent assay. AmpC hydrolysis of nitrocefin, absorbance 480 nm, 0.01% Triton. 370,000 tested, 0.041% active. AID 485294. P00811. Potency, µM (highest dose often 114 µM), for the others: at the highest dose activity change, negative = inhibition, actives largely listed as inhibitors;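 note: 0% = no-compound wells and -100% = no-enzyme wells; nearly all actives have a fitted effect of over 25% in size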
# Target sequence (P00811 whole entry, looked up): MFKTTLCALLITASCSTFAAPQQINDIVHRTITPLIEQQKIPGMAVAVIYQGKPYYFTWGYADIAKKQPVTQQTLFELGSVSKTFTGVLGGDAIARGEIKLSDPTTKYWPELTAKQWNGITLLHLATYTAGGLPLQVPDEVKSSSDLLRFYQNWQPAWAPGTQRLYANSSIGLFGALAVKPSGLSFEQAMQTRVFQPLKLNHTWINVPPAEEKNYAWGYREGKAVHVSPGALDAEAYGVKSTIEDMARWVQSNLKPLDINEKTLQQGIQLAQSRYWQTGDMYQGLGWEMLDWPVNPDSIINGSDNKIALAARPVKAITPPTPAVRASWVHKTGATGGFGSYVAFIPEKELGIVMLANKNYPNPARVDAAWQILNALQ
#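 AmpC (5.3 nM in the dispensed reagent) in 20 mM phosphate pH 7.0 with 0.01% (detergent screen) or 0.0001% Triton X-100 was preincubated with compounds for 15 min at room temperature. Nitrocefin was then added from an 800 uM solution, and hydrolysis was followed at 480 nm.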
# AmpC no deterg: inhibitors of E. coli AmpC beta-lactamase without detergent; P00811; AmpC nitrocefin hydrolysis, absorbance 480 nm, 0.0001% Triton; Potency, µM (doses to about 57.1 µM), for the others: top-dose activity change, negative = inhibition, actives largely listed as inhibitors; 330,000 tested, 0.52% active;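 note: plate controls were no compound for no effect and no enzyme for full effect; nearly all actives have a fitted effect of over 20% in size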
#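 AmpC (5.3 nM in the dispensed reagent) in 20 mM phosphate pH 7.0 with 0.01% (detergent screen) or 0.0001% Triton X-100 was preincubated with compounds for 15 min at room temperature. Nitrocefin was then added from an 800 uM solution, and hydrolysis was followed at 480 nm.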
# Sm TGR inh: inhibitors of Schistosoma mansoni thioredoxin glutathione reductase; Q962Y6; purified TGR, DTNB reduction, TNB absorbance 405 nm; Potency, µM (highest dose often 114 µM), for the others: top-dose activity change, negative = inhibition, most hits filed as inhibitors; 360,000 tested, 3% active; note: nearly all actives have a fitted effect of over 60% in size
#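 First, TGR (20 nM dispensed) and NADPH were mixed with compound. Second, a 15 min room-temperature incubation followed. Third, further NADPH and then DTNB were added to start the reaction. Finally, TNB absorbance was monitored kinetically.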
# * hit, by the source's call; ? = inconclusive; nt = no result shown; [ ] = remark or other dose. This is a sample that favours compounds with a hit; in the whole collection about 3.3% have one here. Calls come from the whole dose curve; as a rule, active = well fitted curve in the direction sought with a large enough effect; inconclusive = small, poorly fitted or top-dose-only effect, or another doubt; inactive = no such curve, though single readings can be large; an effect the other way counts as inactive or inconclusive. Unless noted, % is set by controls: 0 for no effect and ±100 for the full control effect; potency is the fitted concentration of half-maximal effect.
SMILES,AmpC inh detg,AmpC no deterg,Sm TGR inh
COc1ccc(C2=CSC3=C(C(=O)c4cccc(S(=O)(=O)N(C)C)c4)CCN23)cc1,1.3%,-2.6%,1µM*
CN(C)c1ccc(CNC(=O)c2ccc3nc(CCc4ccccc4)oc3c2)cc1,1.0%,nt,0.8%
Cc1ccc(CC2C(=O)N(c3nc(C)cc(C)n3)C(=O)C2C)cc1 (stereo not given),3.1%,22.8%,0.3%
CCC(C)(C)n1nnnc1C(c1ccccc1)N1CCc2ccccc2C1 (stereo not given),0.8%,-16.5%,?
Cc1ccc(S(=O)(=O)NCCC(=O)NCCSc2ccc(Br)cc2)cc1,-1.4%,311.4%,-9.9%
CCC(=O)N(Cc1cc2ccc(C)cc2[nH]c1=O)c1ccccc1OC,-9.6%,16.5%,89.1µM*
O=C(CN1C(=O)NC(CCc2ccccc2)C1=O)Nc1ccc(F)c(F)c1F (stereo not given),nt,-17.9%,nt
Nc1ccccc1SC1CC(=O)N(c2ccccc2Cl)C1=O (stereo not given),-1.2%,-6.3%,-1.7%
COc1ccccc1N1C(=O)CC(Sc2ncccc2C(=O)O)C1=O (stereo not given),-14.4%,-0.2%,-21.4%
NC(=O)c1cc[n+](CC2=C(C(=O)O)N3C(=O)[C@@H](NC(=O)C(c4ccccc4)S(=O)(=O)[O-])[C@H]3SC2)cc1 (stereo not given in full),-5.4%,-15.4%,-10.3%
C=CCNC(=S)NC(=O)c1ccc(C)c(Br)c1,2.3%,-16.3%[2.29 µM],31.6µM*
Cc1ccc(S(=O)(=O)c2nc(-c3cccc(C)c3)oc2N2CCCCC2)cc1,-2.2%,nt,20µM*
CCn1nc(NC(=O)c2ccco2)c2cc3ccccc3nc21,-1.8%,-6.3%,2.6%[11.4 µM]
Nc1nonc1-c1nc2ccccc2n1CC(=O)Nc1ccccc1C(=O)O,-10.3%,nt,4.9%
O=C(Cn1cc(C(F)(F)F)cc(Cl)c1=O)Nc1cc(Cl)cc(Cl)c1,?,-20.3%,-3.9%
CCCC(C)NC(=O)c1sc2nc3n(c(=O)c2c1C)CCC3 (stereo not given),-2.4%,-8.7%,5.4%
O=C(CSc1nnc(-c2cccnc2)n1Cc1ccco1)N1c2ccccc2Sc2ccccc21,0.5%,99.2%,25.1µM*
CCOC(=O)C1(C(=O)OCC)CC1c1ccccc1 (stereo not given),0.8%,4.47µM*,-0.4%
CCCC(=O)Nc1ccc(NC(=O)c2cccc(OC)c2)cn1,?,-15.8%,0.1%
COc1ccc(OC)c(/C=N/NC(=O)CCc2ccc(O)c(O)c2)c1,2.3%,0.8%,20µM*
Cc1cc(/C=C2\SC(=O)N(CC(=O)Nc3ccccc3F)C2=O)c(C)n1C,4.2%,1.6%,25.1µM*
COc1ccc(C(C)=O)cc1COC(=O)CNC(=O)C1CCCCC1,nt,-8.1%,nt
Cc1ccc(CN(C)C(=O)COc2ccc(S(=O)(=O)N3CCCC3)cc2[N+](=O)[O-])c(C)c1,-2.4%,45.3%,-18.6%
Cn1cc(Cl)c(C(=O)Nc2cccc(Cl)c2Cl)n1,1.6%,7.08µM*,0.2%
COc1ccc(C(C)=O)cc1COC(=O)c1cccnc1Cl,3.6%,-5.0%,12.6µM*
SMILES,AmpC inh detg,AmpC no deterg,Sm TGR inh
Cc1sc2ncnc(SCC(=O)N3c4ccccc4Sc4ccc(Cl)cc43)c2c1C,-2.4%,-27.2%,-29.3%
CCCc1nc2ccccc2c(=O)n1-c1ccc(C(=O)OCC)cc1,-10.7%,-22.2%,-5.9%[57.1 µM]
COC(=O)c1ccc(C(c2c(N)n(Cc3ccccc3)c(=O)n(C)c2=O)N2CCOCC2)cc1 (stereo not given),-6.3%,52.0%,22.4µM*
C/C(=N/O)c1cccc(N2Cc3ccccc3C2)c1,-3.6%,-26.6%,22.4µM*
N#Cc1ccccc1S(=O)(=O)N1CCN(C(=O)CN2CCCC2c2cccs2)CC1 (stereo not given),6.5%,92.3%,-33.2%
CCCCCCCCCC(=O)N[C@@H]1c2cc(OC)c(OC)cc2C[C@H]1OCc1ccccc1,nt,-15.6%,nt
COc1ccc(C(=O)/C=C/C(=O)N(CC(=O)NC2CCCCC2)Cc2cccs2)c(O)c1,0.4%,22.6%,1.58µM*
Cc1ccc(-c2nc(SC(C)C(=O)c3c(N)n(C)c(=O)n(C)c3=O)n[nH]2)cc1 (stereo not given),-3.2%,-14.8%,-14.7%
CN(C)S(=O)(=O)c1cccc(NC(=O)CNCC2CCCCC2)c1,-10.5%,-17.3%,12.5%
CCCn1nc(C(=O)Nc2ccc(-n3cnnn3)cc2)c2ccccc2c1=O,-19.7%,-12.7%,0.0%
COc1ccc(C(C)=O)cc1COC(=O)CNC(=O)c1ccccc1F,-6.0%,-16.7%,8.91µM*
O=C(Nc1nnc(SCc2cc(=O)n3cc(Cl)ccc3n2)s1)c1cccc(F)c1,19.2%,nt,1.5%
Cc1cc2n(n1)SC(Nc1cc(Cl)ccc1Cl)N2 (stereo not given),?,-28.9%,15.8µM*
Cc1cc(C)cc(N2CC(C(=O)OCC(=O)Nc3cc(C)on3)CC2=O)c1 (stereo not given),-3.4%,-3.5%,1.3%
COc1cccc(-n2cnnc2SC(C)C(=O)NC2CCCC2)c1 (stereo not given),0.8%,-0.5%,50.1µM*
COc1ccccc1/C=C/C(=O)NCC(=O)N/N=C/c1ccc2c(c1)OCO2,3.4%,-7.3%,4.5%
Clc1ccc(CSc2nnc(-c3cccnc3)n2Cc2ccco2)c(Cl)c1,-4.0%,89.1%,14.1µM*
Cc1ccnc(NC(c2ccncc2)c2c(C)[nH]c3ccccc23)c1 (stereo not given),3.8%,-24.7%,2µM*
c1cncc(CSc2nnc(-c3cccnc3)n2Cc2ccco2)c1,?,-14.1%,?
O=C(CCCOc1ccccc1)Nc1nc2ccccc2[nH]1,6.0%,-22.5%,4.8%
CCOc1ccc(N2C(=O)CC(SCc3nc4ccccc4[nH]3)C2=O)cc1 (stereo not given),-3.3%,-28.9%,44.7µM*
C=CCn1c(SCC(=O)NCC2CCCO2)nc2scc(-c3ccc(OC)cc3)c2c1=O (stereo not given),2.4%,-8.4%,1.6%
Cc1csc(NC(=O)c2ccco2)n1,-1.8%,1.7%,21.2%
Cc1nn(Cc2ccccc2)c(C)c1C=C1C(=O)NC(=S)NC1=O,-10.1%,-13.2%,7.94µM*
CCOc1ccc(/C=C/c2nc(C#N)c(Nc3ccc(OCC)cc3)o2)cc1,7.2%,nt,-2.9%
C=CCn1c(O)c(C(C)=NCCN2CCCCC2)c(=O)[nH]c1=O,-21.8%,-4.0%,14.1µM*
CC(=O)c1ccc2c(c1)C1C=CCC1C(C(=O)O)N2 (stereo not given),?,9.6%,?
